The nature of assay [1]: TOX21_p53_BLA_p2_viability: Viability Assessment in the Tox21 HCT-116 p53 Agonism Beta-lactamase Assay, Phase 2 (AID 2283591).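 Note: compound exposure lasted 16 h at 37 °C; actives lower the ATP signal meaning cytotoxicity.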 An outline of the steps:
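HCT116 p53-bla cells, 4000/well, dosed after 5 h plating (217-fold dilution of DMSO stocks) and incubated 16 h at 37C. Viability taken as cellular ATP by CellTiter-Glo luminescence after 30 min RT; signal loss marks cytotoxicity.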

The target of assay [2] is Cellular tumor antigen p53 (Homo sapiens) (UniProt P04637). The assay is described as follows: TOX21_p53_BLA_p2_ratio: Tox21 HCT-116 p53 Agonism Beta-lactamase Assay, Ratio, Phase 2 (AID 2283592). Put shortly:
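Human colon HCT116 cells with an inducible p53 beta-lactamase reporter are exposed to test chemicals for 16 h at 37C. Reporter induction is read as the 460/530 nm emission ratio after CCF4-AM loading, normalized to DMSO.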

The nature of assay [3]: TOX21_p53_BLA_p3_viability: Viability Assessment in the Tox21 HCT-116 p53 Agonism Beta-lactamase Assay, Phase 3 (AID 2283593).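 Note: cells exposed to compound for 16 h before reading.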 An outline of the steps: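 HCT116 cells, 4000/well, dosed 5 h after plating by pin transfer (217-fold dilution from DMSO stock) and incubated 16 h at 37C, 5% CO2. Viability read as ATP luminescence with CellTiter-Glo after 30 min at room temperature.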

The target in assay [4] is Cellular tumor antigen p53 (Homo sapiens) (UniProt P04637). The assay is described as follows: TOX21_p53_BLA_p3_ratio: Tox21 HCT-116 p53 Agonism Beta-lactamase Assay, Ratio, Phase 3 (AID 2283596). An outline of the steps:
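HCT116 p53-bla cells (4000/well) given compound in DMSO (217-fold dilution) after 5 h, incubated 16 h at 37C. CCF4-AM substrate 2 h at room temperature; 460/530 nm emission ratio, gain fitted against DMSO.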

The nature of assay [5]: TOX21_p53_BLA_p4_viability: Viability Assessment in the Tox21 HCT-116 p53 Agonism Beta-lactamase Assay, Phase 4 (AID 2283597).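 Note: hits lower the luminescence signal meaning cytotoxicity.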 Put shortly:
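Luminescent ATP readout (CellTiter-Glo, 30 min, room temperature) in the same wells as the p53 bla ratio. HCT116 cells were treated for 16 h at 37C with DMSO-dissolved compounds.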

Assay [6] addresses Cellular tumor antigen p53 (Homo sapiens) (UniProt P04637). The assay is described as follows: TOX21_p53_BLA_p5_ratio: Tox21 HCT-116 p53 Agonism Beta-lactamase Assay, Ratio, Phase 5 (AID 2283599). An outline of the steps:
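HCT-116 p53-bla cells (4000/well) plated 5 h, dosed with compound (217-fold DMSO dilution) for 16 h at 37 C; CCF4-AM substrate 2 h at room temperature. Activity is the 460/530 nm emission ratio (405 nm excitation), fitted in gain-of-signal direction versus DMSO.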

The target is the same in assay [7]. Kind of assay: TOX21_p53_BLA_p4_ratio: Tox21 HCT-116 p53 Agonism Beta-lactamase Assay, Ratio, Phase 4 (AID 2283601). Put shortly: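 HCT-116 p53 beta-lactamase reporter cells (4000/well) preincubated 5 h, then compound (217-fold dilution of DMSO stock) for 16 h at 37C. CCF4-AM substrate added 2 h at room temperature; 460/530 nm emission ratio fitted upward versus DMSO.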

Assay [8] can be described thus: Tanguay_ZF_120hpf_MORT_legacy: (Legacy) Oregon State University Tanguay Lab 120 Hour Post-fertilization zebrafish Assay for Mortality (AID 2283633). An outline of the steps: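 Single dechorionated Tropical 5D embryos were held with test chemical (0.64% DMSO final) from 6 to 120 hpf at 28C under foil. Deaths at 24 or 120 hpf were recorded as binary calls, analysed for increase over DMSO controls.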

A short description of assay [9]: Tanguay_ZF_120hpf_YSE_legacy: (Legacy) Oregon State University Tanguay Lab 120 Hour Post-fertilization zebrafish Assay for Yolk Sac Edema (AID 2283634).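 For AC50: actives raise the incidence of yolk sac edema above the DMSO baseline.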 An outline of the steps:
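Single dechorionated embryos were held in sealed plates at 28C with test chemical (0.64% DMSO final) from 6 hpf until 120 hpf. Edema of the yolk sac was then recorded as a binary endpoint; non-mortality endpoints were skipped for dead embryos.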

A short description of assay [10]: TOX21_p53_BLA_p5_viability: Viability Assessment in the Tox21 HCT-116 p53 Agonism Beta-lactamase Assay, Phase 5 (AID 2283600). An outline of the steps:
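Seeded cells (4000/well) settle 5 h before compound addition. Plates then incubate 16 h at 37C, receive FRET substrate for 2 h, and finally CellTiter-Glo, with luminescence measured after a 30 min room-temperature incubation.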

Among the data in PubChem BioAssay (EPA / NIEHS) are outcome and AC50 values, retold here.

Inconclusive results are not listed. Calls of active or inactive are those of the source. Rule for the calls: active = hit-call score of the fitted dose curve at least 0.9, where 1 is the maximum; inconclusive = response in the unintended direction; inactive = score below 0.9.

One may read the AC50 as the concentration giving half of the maximal activity seen.

Sequence of Cellular tumor antigen p53 (Homo sapiens) (P04637 whole entry, looked up): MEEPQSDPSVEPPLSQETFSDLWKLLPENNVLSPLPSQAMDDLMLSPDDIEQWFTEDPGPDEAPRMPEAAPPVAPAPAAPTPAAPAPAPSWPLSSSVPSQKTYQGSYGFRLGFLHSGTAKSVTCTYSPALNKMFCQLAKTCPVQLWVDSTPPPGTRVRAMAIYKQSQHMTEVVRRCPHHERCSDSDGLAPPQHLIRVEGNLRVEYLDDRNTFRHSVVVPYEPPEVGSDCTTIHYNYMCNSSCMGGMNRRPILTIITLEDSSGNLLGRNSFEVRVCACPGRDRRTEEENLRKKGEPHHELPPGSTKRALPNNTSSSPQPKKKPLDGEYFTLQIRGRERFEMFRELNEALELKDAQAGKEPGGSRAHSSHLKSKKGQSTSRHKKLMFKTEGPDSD

With `CC(=O)OCCC(C)C`, the outcome in [1], in assay [2], in assay [3], in assay [4], in assay [5] and in assay [6] was inactive. The outcome in assay [7], in assay [8] and in assay [9] was inactive.
In the case of `CC(C)=CCC/C(C)=C\CO`, the call in assay [1], in [2], in [3], in assay [4], in [5] and in assay [7] was inactive. In addition, the molecule was called inactive in assay [8] and in assay [9].
With `O=C1CCCCCN1`, the molecule was called inactive in [1], in assay [2], in [3], in [4], in [5] and in assay [6]. Also, the call in assay [10], in [7], in [8] and in assay [9] was inactive.
For `CCOC(=O)c1ccc(C2CCC(NC[C@H](O)COc3ccc(O)c(NS(C)(=O)=O)c3)CC2)cc1` (stereo not given in full), the AC50 was 70.1 µM (active) in [1], 80.4 µM (active) in [2], 60.2 µM (active) in [5] and 84 µM (active) in [7]. In addition, the outcome in [3], in assay [4], in [6], in assay [10], in assay [8] and in assay [9] was inactive.
In the case of `CC[C@H]1CC[C@H](NCc2cc3c(cc2OC)[C@H]2C[C@H]2C(=O)N3C)[C@H](c2ccccc2)N1`, the molecule was called inactive in assay [1], in [2], in assay [3], in [7], in [8] and in assay [9]. Besides, in assay [4], the AC50 is 13.3 µM (active).
Consider `O=C1CCC(N2C(=O)c3ccccc3C2=O)C(=O)N1` (stereo not given), for which the outcome in [1], in [2], in assay [3], in assay [4], in [5] and in [10] was inactive. In addition, the outcome in assay [7], in assay [8] and in assay [9] was inactive.
In the case of `CNS(=O)(=O)c1cc(C(=O)N2CCC(CCN3C4CCC3CC(n3c(C)nc5ccccc53)C4)(c3cccc(F)c3)CC2)c(Cl)cc1F` (stereo not given), the results for the AC50 in assay [1], in assay [3] and in assay [5] were 26.9 µM (active), 46.1 µM (active) and 16.2 µM (active), respectively. Further, the result in [2], in [6], in assay [10], in assay [7], in assay [8] and in assay [9] was inactive.
With `COC(=O)c1ccccc1O`, the outcome in assay [1], in [2], in assay [3], in assay [4], in [5] and in [10] was inactive. The result in [7], in assay [8] and in assay [9] was inactive.
For `CCCN(C1CCN(C(=O)C2CCNCC2)CC1)[C@@H]1CCc2ccc(OC)cc2C1`, the molecule was called inactive in [1], in assay [2], in [3], in assay [4], in assay [10] and in assay [7]. Also, the call in assay [8] and in assay [9] was inactive.
`CCCCCCCCO`: the molecule was classed as inactive in assay [1], in assay [2], in [3], in [4], in [10] and in assay [7]. The molecule was classed as inactive in assay [8] and in [9].
Turning to `CCCCCCCCCCCCCCCO`, the molecule was called inactive in [1], in assay [2], in assay [3], in [4], in assay [6] and in [8]. For the same molecule, the call in assay [9] was inactive.
Consider `CC(C)CCO`, for which the molecule was called inactive in assay [1], in assay [2], in assay [3], in assay [5], in assay [10] and in assay [8]. Further, the call in assay [9] was inactive.
As to `CCCCCCCCCCCCc1ccccc1`, the result in assay [1], in assay [2], in assay [3], in [4], in assay [6] and in [7] was inactive. Also, the result in assay [8] and in assay [9] was inactive.
As to `COc1ccc(/C=C/S(=O)(=O)NC(=O)c2ccc(C)cc2Cl)cc1`, the result in assay [1], in [3], in assay [10] and in assay [8] was inactive. The AC50 in [2] is 28 µM (active); in assay [4] it was 29 µM (active); in assay [6], 29.5 µM (active); in assay [7], 21.2 µM (active).
For the molecule `CC(C)CC(C)(O)C#CC(C)(O)CC(C)C` (stereo not given), the call in assay [1], in [2], in assay [3], in assay [4], in assay [5] and in [10] was inactive. Also, the result in [7], in [8] and in assay [9] was inactive.
Turning to `C=CCCCCCCCCC(=O)O`, the molecule was classed as inactive in assay [1], in [2], in [3], in [5], in assay [6] and in [10]. Moreover, the outcome in [7], in assay [8] and in assay [9] was inactive.
For the molecule `COc1ccc(-n2nc(C(F)F)cc2-c2ccc(S(C)=O)cc2)cc1` (stereo not given), the call in assay [1], in assay [2], in [3], in assay [4], in [5] and in assay [6] was inactive. Further, the result in [8] was inactive. For the same molecule, the AC50 in [9] was 24.8 µM (active).
Regarding `CCCCC(CC)COC(=O)CCCCCCCCC(=O)OCC(CC)CCCC` (stereo not given), the outcome in [1], in assay [2], in assay [3], in assay [10], in assay [8] and in assay [9] was inactive.
Regarding `Oc1ccc2c(c1)-c1ccccc1C2`, the result in assay [1], in assay [2], in [3], in assay [4], in assay [5] and in assay [6] was inactive. Moreover, the outcome in assay [10] and in [8] was inactive. For the same molecule, the half-maximal activity concentration (AC50) was 79.7 µM (active) in assay [7] and 37.6 µM (active) in [9].
As to `CC(C)CCCCCCCOC(=O)CCCCC(=O)OCCCCCCCC(C)C`, the molecule was called inactive in assay [1], in [2], in [3], in [4], in assay [7] and in assay [8]. For the same molecule, the result in [9] was inactive.
On to `NC(=O)NO`, for which the molecule was classed as inactive in [1], in assay [2], in [4], in assay [5], in assay [6] and in assay [10]. The outcome in [7], in assay [8] and in assay [9] was inactive.
As to `O=C(NS(=O)(=O)/C=C/c1ccccc1)c1ccc(F)cc1Cl`, the molecule was classed as inactive in assay [1], in assay [8] and in assay [9]. For the same molecule, the AC50 in assay [2] is 13 µM (active); in assay [4] it was 24.9 µM (active); in [6], 13.5 µM (active); in [7], 22 µM (active).
In the case of `O=c1[nH]c2ccc(S(=O)CCN3CCC(Cc4ccc(F)cc4)CC3)cc2o1` (stereo not given), the result in [2], in [3], in [4], in [5], in assay [6] and in [7] was inactive. Further, the result in assay [8] and in assay [9] was inactive.
